Reference: PubChem BioAssay (NCI)
The panel holds about 83,000 compounds, 20% with a hit somewhere; the sample as a whole holds those more often.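 In brief: 96-well plates, 48 h treatment, single concentration, percent growth endpoint.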 The source made the active and inactive calls. How the source made its calls: active means growth percent below 10; inactive means the rest.

Experiments:
Test in all cases: NCI-60 one-dose screen, 48 h (100 = growth as untreated, 0 = no growth, -100 = all killed)
SK-MEL-2 melanoma = conditions: 10 µM unless noted
EKVX NSCLC = conditions: 10 µM unless noted
SN12C renal = conditions: 10 µM unless noted
TK-10 renal = conditions: 10 µM unless noted
ACHN renal = conditions: 10 µM unless noted
CAKI-1 renal = conditions: 10 µM
A498 renal = conditions: 10 µM unless noted
CCRF-CEM leukemia = conditions: 10 µM unless noted
MOLT-4 leukemia = conditions: 10 µM unless noted
SR leukemia = conditions: 10 µM unless noted
OVCAR-8 ovarian = conditions: 10 µM unless noted
OVCAR-5 ovarian = conditions: 10 µM unless noted
OVCAR-4 ovarian = conditions: 10 µM unless noted
SK-OV-3 ovarian = conditions: 10 µM unless noted
IGROV1 ovarian = conditions: 10 µM unless noted
OVCAR-3 ovarian = conditions: 10 µM unless noted
HS 578T breast = conditions: 10 µM unless noted
NCI/ADR-RES ovarian = conditions: 10 µM unless noted
RPMI-8226 leukemia = conditions: 10 µM unless noted
UO-31 renal = conditions: 10 µM unless noted

Measured: growth

C#C[C@]1(O)CC[C@H]2[C@@H]3CC=C4c5sc(C6CC6)nc5CC[C@]4(C)[C@H]3CC[C@@]21C
inactive: SK-MEL-2 melanoma 90% | EKVX NSCLC 80.1% | SN12C renal 86.1% | TK-10 renal 124% | ACHN renal 91.4% | CAKI-1 renal 79.6% | A498 renal 99.9% | CCRF-CEM leukemia 58.7% | MOLT-4 leukemia 46.8% | SR leukemia 46.5% | OVCAR-8 ovarian 88.3% | OVCAR-5 ovarian 85.7% | OVCAR-4 ovarian 107% | SK-OV-3 ovarian 116% | IGROV1 ovarian 97.9% | OVCAR-3 ovarian 89.2% | HS 578T breast 68.1% | NCI/ADR-RES ovarian 84.6%

Cc1cnc2nc(NN)[nH]n12
inactive: SK-MEL-2 melanoma 102% | EKVX NSCLC 98.5% | SN12C renal 98.6% | TK-10 renal 105% | ACHN renal 98.4% | CAKI-1 renal 86.2% | A498 renal 111% | CCRF-CEM leukemia 102% | MOLT-4 leukemia 102% | SR leukemia 101% | RPMI-8226 leukemia 104% | OVCAR-8 ovarian 98% | OVCAR-5 ovarian 101% | OVCAR-4 ovarian 104% | SK-OV-3 ovarian 102% | IGROV1 ovarian 97.6% | HS 578T breast 107% | NCI/ADR-RES ovarian 104%

COc1cccc(/C=C/C(=O)c2ccc(NC(=O)COc3cccc4cccnc34)cc2)c1
inactive: SK-MEL-2 melanoma 100% | EKVX NSCLC 93.2% | SN12C renal 95.4% | TK-10 renal 109% | ACHN renal 101% | CAKI-1 renal 92.1% | CCRF-CEM leukemia 95.3% | MOLT-4 leukemia 88.9% | SR leukemia 74.6% | RPMI-8226 leukemia 73.4% | OVCAR-8 ovarian 98.1% | OVCAR-5 ovarian 103% | OVCAR-4 ovarian 101% | SK-OV-3 ovarian 104% | IGROV1 ovarian 100% | OVCAR-3 ovarian 102% | HS 578T breast 100%

Fc1ccc(-c2cc3nc(C(Cl)Cl)nc(-c4cccs4)n3n2)cc1
inactive: SK-MEL-2 melanoma 87.7% | SN12C renal 64.5% | CCRF-CEM leukemia 86% | MOLT-4 leukemia 65.4% | SR leukemia 83.8% | OVCAR-8 ovarian 24% | OVCAR-4 ovarian 29.8% | IGROV1 ovarian 61.2%
active: EKVX NSCLC 6.21% | TK-10 renal 7.64% | ACHN renal -19.9% | CAKI-1 renal -20.4% | A498 renal -20.7% | RPMI-8226 leukemia -3.54% | OVCAR-5 ovarian 9.21% | OVCAR-3 ovarian -26.2% | HS 578T breast -5.63% | NCI/ADR-RES ovarian 5.56%

CC(=O)NC(C)(C)C(=O)N1CCC[C@H]1C(=O)NC(C)(C)C(=O)N[C@@H](C)C(=O)NC(C)(C)C(=O)NC(C)(C)C(=O)N[C@@H](CCC(N)=O)C(=O)NC(C)(C)C(=O)N[C@H](C(=O)NC(C)(C)C(=O)NCC(=O)N[C@@H](CC(C)C)C(=O)NC(C)(C)C(=O)N1CCC[C@H]1C(=O)N[C@H](C(=O)NC(C)(C)C(=O)NC(C)(C)C(=O)N[C@@H](CCC(N)=O)C(=O)N[C@@H](CCC(N)=O)C(=O)N[C@H](CO)Cc1ccccc1)C(C)C)C(C)C
inactive: EKVX NSCLC 65% [4.25 µM] | SN12C renal 13.4% [4.25 µM] | TK-10 renal 59.2% [4.25 µM] | ACHN renal 96.3% [4.25 µM] | A498 renal 25% [4.25 µM] | CCRF-CEM leukemia 36.3% [4.25 µM] | MOLT-4 leukemia 35.6% [4.25 µM] | SR leukemia 30.2% [4.25 µM] | OVCAR-8 ovarian 46.3% [4.25 µM] | OVCAR-4 ovarian 24.5% [4.25 µM] | SK-OV-3 ovarian 17.1% [4.25 µM] | IGROV1 ovarian 46.4% [4.25 µM] | OVCAR-3 ovarian 26.3% [4.25 µM] | HS 578T breast 46% [4.25 µM] | NCI/ADR-RES ovarian 101% [4.25 µM]
active: SK-MEL-2 melanoma 0.326% [4.25 µM] | RPMI-8226 leukemia -17.4% [4.25 µM]

CC(=O)NC(C)(C)C(=O)N[C@@H](C)C(=O)NC(C)(C)C(=O)N[C@@H](C)C(=O)NC(C)(C)C(=O)N[C@@H](C)C(=O)N[C@@H](CCC(N)=O)C(=O)NC(C)(C)C(=O)N[C@H](C(=O)NC(C)(C)C(=O)NCC(=O)N[C@@H](CC(C)C)C(=O)NC(C)(C)C(=O)N1CCC[C@H]1C(=O)N[C@H](C(=O)NC(C)(C)C(=O)NC(C)(C)C(=O)N[C@@H](CCC(N)=O)C(=O)N[C@@H](CCC(N)=O)C(=O)N[C@H](CO)CC1CCCCC1)C(C)C)C(C)C
active: SK-MEL-2 melanoma 5.52% [5 µM] | RPMI-8226 leukemia -3.49% [5 µM]
inactive: EKVX NSCLC 52% [5 µM] | SN12C renal 21.2% [5 µM] | UO-31 renal 53.1% [5 µM] | TK-10 renal 38.8% [5 µM] | ACHN renal 72.2% [5 µM] | A498 renal 52.3% [5 µM] | CCRF-CEM leukemia 55.6% [5 µM] | MOLT-4 leukemia 55.1% [5 µM] | SR leukemia 43.6% [5 µM] | OVCAR-8 ovarian 44.2% [5 µM] | OVCAR-5 ovarian 55.1% [5 µM] | OVCAR-4 ovarian 23.8% [5 µM] | SK-OV-3 ovarian 45.1% [5 µM] | OVCAR-3 ovarian 35% [5 µM] | HS 578T breast 62.1% [5 µM] | NCI/ADR-RES ovarian 96.9% [5 µM]

C=C(C)C(=O)O[C@H]1C[C@@]2(C)OC(=CC2=O)[C@H](C)[C@H](O)[C@H]2OC(=O)C(=C)[C@@H]21
inactive: SK-MEL-2 melanoma 43.1% | EKVX NSCLC 73.6% | SN12C renal 73.9% | UO-31 renal 53.9% | ACHN renal 31.9% | A498 renal 131% | MOLT-4 leukemia 76.6% | SR leukemia 38.1% | RPMI-8226 leukemia 27.1% | OVCAR-8 ovarian 71.9% | OVCAR-5 ovarian 98.6% | OVCAR-4 ovarian 82.3% | SK-OV-3 ovarian 89.7% | IGROV1 ovarian 69.7% | OVCAR-3 ovarian 20.1% | HS 578T breast 95.4% | NCI/ADR-RES ovarian 84.1%
active: CCRF-CEM leukemia 7.85%

CC(C)=CCc1c(O)c(CC=C(C)C)c2c(c1O)C(=O)C1=C[C@@H]3C[C@H]4C(C)(C)O[C@@](C/C=C(\C)C(=O)O)(C3=O)[C@@]14O2
inactive: SN12C renal 12.3% | OVCAR-8 ovarian 10.1% | OVCAR-4 ovarian 33.2% | SK-OV-3 ovarian 42.4% | HS 578T breast 27.7% | NCI/ADR-RES ovarian 10.7%
active: SK-MEL-2 melanoma -53% | EKVX NSCLC -3.05% | UO-31 renal -30.9% | ACHN renal -0.932% | A498 renal -31.6% | CCRF-CEM leukemia 1.76% | MOLT-4 leukemia 1.93% | SR leukemia -4.41% | RPMI-8226 leukemia -23.1% | OVCAR-5 ovarian 8.41% | IGROV1 ovarian -21.8%

C=C1C(=O)O[C@@H]2C[C@@H](C)/C=C\C(=O)[C@](C)(OC(C)=O)C[C@H](OC(=O)/C(C)=C\C)[C@@H]12
inactive: A498 renal 38.8% | OVCAR-4 ovarian 18.2% | SK-OV-3 ovarian 80.7% | HS 578T breast 19.1% | NCI/ADR-RES ovarian 10.5%
active: SK-MEL-2 melanoma -15.9% | EKVX NSCLC 5.52% | UO-31 renal -88.6% | TK-10 renal -61% | ACHN renal -75.5% | CAKI-1 renal -11.1% | CCRF-CEM leukemia -17% | MOLT-4 leukemia 2.13% | SR leukemia 3.84% | RPMI-8226 leukemia -12.6% | OVCAR-8 ovarian -16.1% | OVCAR-5 ovarian -29.5% | IGROV1 ovarian -19.7% | OVCAR-3 ovarian -23.3%

COc1ccc(NC(=O)[C@H](C)NC(=O)OC(C)(C)C)cc1C(=O)Nc1cccc(-c2cc(=O)c3c(OC)c(OC)c(OC)cc3o2)c1
inactive: UO-31 renal 16.8% | ACHN renal 10.3% | CAKI-1 renal 17.4% | OVCAR-4 ovarian 21.3% | IGROV1 ovarian 11.5% | NCI/ADR-RES ovarian 61.4%
active: EKVX NSCLC 3.7% | SN12C renal 2.23% | TK-10 renal -3.36% | A498 renal -53.3% | CCRF-CEM leukemia 3.69% | MOLT-4 leukemia 7.83% | SR leukemia 8.47% | RPMI-8226 leukemia -39.4% | OVCAR-8 ovarian -27.5% | OVCAR-5 ovarian 3.94% | SK-OV-3 ovarian -17.8% | HS 578T breast -9.5%

CCC(CC)n1c(=O)c(SC2=NC3C(NN2)N(CC)C(=O)N3CC)c(C(=O)O)c2ccccc21 (stereo not drawn)
active: A498 renal -10.5% | OVCAR-8 ovarian 8.01%
inactive: EKVX NSCLC 52.8% | SN12C renal 20.1% | UO-31 renal 39.5% | TK-10 renal 68.8% | ACHN renal 27.7% | CAKI-1 renal 36.6% | CCRF-CEM leukemia 16.6% | MOLT-4 leukemia 16.2% | SR leukemia 14.4% | RPMI-8226 leukemia 14.4% | OVCAR-5 ovarian 37.3% | OVCAR-4 ovarian 65% | SK-OV-3 ovarian 40.6% | IGROV1 ovarian 32.6% | HS 578T breast 19.3% | NCI/ADR-RES ovarian 20.4%

CCN1C(=O)N(CC)C2C1NN=C1SC(c3ccccc3)=CC(=O)N12 (stereo not drawn)
inactive: EKVX NSCLC 45.6% | SN12C renal 36.7% | UO-31 renal 43.3% | TK-10 renal 62.8% | ACHN renal 45.2% | CAKI-1 renal 37.5% | CCRF-CEM leukemia 13.2% | MOLT-4 leukemia 18.2% | SR leukemia 16.2% | OVCAR-8 ovarian 18.2% | OVCAR-5 ovarian 29.1% | OVCAR-4 ovarian 72.5% | SK-OV-3 ovarian 42.2% | IGROV1 ovarian 41.4% | NCI/ADR-RES ovarian 19.2%
active: A498 renal -7.16% | RPMI-8226 leukemia 4.35% | HS 578T breast 3.22%

C=C1C(=O)O[C@@H]2/C=C(/C)C3=CC(=O)[C@@](C)(C[C@H](OC(=O)/C(C)=C\C)[C@@H]12)O3
inactive: EKVX NSCLC 21.6% | A498 renal 59.5% | OVCAR-4 ovarian 21% | SK-OV-3 ovarian 92.6% | IGROV1 ovarian 19% | HS 578T breast 46.5% | NCI/ADR-RES ovarian 17.4%
active: SK-MEL-2 melanoma -28.5% | UO-31 renal -85.4% | TK-10 renal -18% | ACHN renal -39.1% | CAKI-1 renal 6.13% | CCRF-CEM leukemia -14.9% | MOLT-4 leukemia 0.44% | SR leukemia 2.49% | OVCAR-8 ovarian 8.15% | OVCAR-5 ovarian 4.42% | OVCAR-3 ovarian 2.79%

Cc1cc(-c2ccc3nc(N)sc3c2)nc2ccc3[nH]ncc3c12
active: SK-MEL-2 melanoma -3.92% | A498 renal -9.07% | HS 578T breast 6.21%
inactive: SN12C renal 32% | UO-31 renal 51.4% | TK-10 renal 50.1% | ACHN renal 40.7% | CAKI-1 renal 20.3% | CCRF-CEM leukemia 27.1% | MOLT-4 leukemia 33.2% | SR leukemia 13.7% | RPMI-8226 leukemia 39.6% | OVCAR-8 ovarian 41.2% | OVCAR-5 ovarian 57.6% | OVCAR-4 ovarian 61.6% | SK-OV-3 ovarian 31.5% | IGROV1 ovarian 33.6% | NCI/ADR-RES ovarian 13.6%

CSc1nccc(-c2c(-c3ccc(F)c(OCc4ccc(F)cc4)c3)nc3sccn23)n1
inactive: EKVX NSCLC 89.8% | SN12C renal 74% | UO-31 renal 53.7% | TK-10 renal 70% | ACHN renal 43.8% | CAKI-1 renal 68% | A498 renal 46.5% | CCRF-CEM leukemia 81.8% | MOLT-4 leukemia 45.1% | SR leukemia 73.4% | RPMI-8226 leukemia 53.2% | OVCAR-8 ovarian 84.4% | OVCAR-5 ovarian 95.4% | OVCAR-4 ovarian 61.8% | SK-OV-3 ovarian 71.4% | IGROV1 ovarian 55.8% | HS 578T breast 88.2% | NCI/ADR-RES ovarian 73.6%
